About 6,100 (1.1%) of roughly 580,000 compounds were called active. A call without a number means that no potency is given here. Roughly 15% stayed inconclusive and do not appear here. Only a selection was taken, and actives are over-represented in it overall. Values without a mark were called inactive. The call rests on the fitted dose curve; in most records, active means well fitted inhibition curve with a large enough effect; inconclusive means small, poorly fitted or top-dose-only effect, or another doubt; inactive means no such curve, though single readings can be large or run the other way.

We go through 112 molecules from PubChem BioAssay AID1671190 (National Center for Advancing Translational Sciences (NCATS), 2021).
Potency means the concentration at half of the fitted maximal effect.

Chain of Polyunsaturated fatty acid lipoxygenase ALOX12 (Homo sapiens) (P18054 whole entry, looked up): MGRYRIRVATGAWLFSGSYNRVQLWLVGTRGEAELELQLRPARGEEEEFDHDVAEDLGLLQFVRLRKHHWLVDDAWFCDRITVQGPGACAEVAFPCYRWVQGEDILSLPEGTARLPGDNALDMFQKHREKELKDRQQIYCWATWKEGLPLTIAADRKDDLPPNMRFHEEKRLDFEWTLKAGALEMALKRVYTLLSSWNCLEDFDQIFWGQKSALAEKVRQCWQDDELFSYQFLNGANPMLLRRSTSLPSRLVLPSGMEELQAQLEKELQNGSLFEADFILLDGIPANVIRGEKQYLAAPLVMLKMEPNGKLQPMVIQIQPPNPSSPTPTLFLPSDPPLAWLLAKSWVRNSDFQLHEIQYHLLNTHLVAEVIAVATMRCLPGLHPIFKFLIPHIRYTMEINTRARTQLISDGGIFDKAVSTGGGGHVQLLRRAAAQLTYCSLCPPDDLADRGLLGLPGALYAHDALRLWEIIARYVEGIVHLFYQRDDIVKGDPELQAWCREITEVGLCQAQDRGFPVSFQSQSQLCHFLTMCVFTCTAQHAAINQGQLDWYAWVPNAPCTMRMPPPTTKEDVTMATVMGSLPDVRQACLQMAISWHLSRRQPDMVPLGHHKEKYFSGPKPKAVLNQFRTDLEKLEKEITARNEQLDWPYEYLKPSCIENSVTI

The target of the test is Polyunsaturated fatty acid lipoxygenase ALOX12 (Homo sapiens) (UniProt P18054). The test can be described thus: Primary qHTS assay for inhibitors of human arachidonate 12S-lipoxygenase (ALOX12): Round 2. The note with it: purified 12hLO, xylenol orange hydroperoxide absorbance; series mostly up to 108 µM. Summed up:
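Purified human 12hLO (150 nM final) in 25 mM Hepes, 0.01% Triton X-100, pH 7.0 was preincubated 15 min at room temperature with compound. Then 40 uM arachidonic acid was added, 30 min. Hydroperoxide was read by Fe-XO absorbance ratio 573/405 nm.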
Consider `COc1ccc(-c2c(C)c3ccc(OCC(=O)OC(C)(C)C)cc3oc2=O)cc1OC`, for which the Potency entry was “inactive”.
Still for that read-out and setting: for `C=CCSc1nc2c(c(=O)[nH]c(=O)n2C)n1CCCCC` the value was “inactive”.
In the case of `CCOC(=O)C1=C(c2ccccc2)N=C2SCC(=O)N2C1c1ccc(O)c(OC)c1` (configuration not stated), the Potency entry is “inactive”.
The same measure, in the same setting: for `CC(C)CNC(=S)NC(=O)c1ccc(Cl)cc1` the value was 8.91 µM (active).
On the same count and under the same terms, for `CNC(=O)C(=O)NC1CC(C)(C)NC(C)(C)C1` the value was “inactive”; for `COc1cc(Cl)c(C)cc1NC(=O)[C@@H]1CCCN1C(=O)c1cccs1`, “inactive”.
Same read-out and setting: for `CCc1nc2nc3c(cn2n1)C(=O)CC(c1ccc(Cl)cc1)C3` (configuration not stated) the value was “inactive”; for `O=C(c1cccc(Br)c1)N1CCC(CCc2ccc(O)cc2)CC1`, “inactive”; for `CC(C)Cn1nc(C(=O)OCC(=O)Nc2ccc(OC(F)(F)F)cc2)c2ccccc2c1=O`, “inactive”.
Turning to `COc1ccccc1Oc1coc2cc(OCc3ccc(Cl)cc3)ccc2c1=O`, the Potency entry is “inactive”.
With `CN(c1ccccc1)c1cc(=O)c2ccnc(-c3ccc(CO)cc3)c2o1`, the Potency result is “inactive”.
Still for that read-out and setting: for `O=C(CSc1nncn1-c1ccccc1F)Nc1ccccc1C(=O)Nc1ccccc1` the value was “inactive”; for `COc1ccc(C(=O)NC(=S)NNC(=O)CCc2ccccc2)cc1`, 12.6 µM (active); for `Cn1ccnc1CNCC1(COc2ccc(C(F)(F)F)cn2)C[C@@H](O)[C@@H](O)C1` (some centres not stated), “inactive”.
On the same count and under the same terms, for `CCN(CC)S(=O)(=O)c1ccc(NC(=O)CC2c3ccccc3C=CN2C(C)=O)cc1` (configuration not stated) the value was “inactive”.
Same read-out and setting: for `CC(C)(C)c1ccc(C(=O)NNC(=O)C2CC2)cc1` the value was “inactive”; for `O=C1CC(c2ccccc2)C(c2ccccc2)=NN1` (configuration not stated), “inactive”.
For `Cc1cccc(CN2CCC3(Cc4ccccc4CNC3=O)C2)c1` (configuration not stated), the activity change, negative = inhibition was 3.12% [at 6.33 µM].
With `COc1ccc(NC(=O)C(c2ccncc2)n2c(=O)c(-c3cc4ccccc4[nH]3)nc3ccccc32)cc1` (configuration not stated), the Potency entry was “inactive”.
Still for that read-out and setting: for `Cc1[nH]n(C)c(=O)c1C(=O)c1c(-c2c(Cl)cccc2Cl)noc1C` the value was “inactive”.
On the same count and under the same terms, for `CCS(=O)(=O)NCC1(COc2ccc(C(F)(F)F)cn2)C[C@@H](O)[C@@H](O)C1` (some centres not stated) the value was 12.6 µM (active).
Same read-out and setting: for `Cc1ccccc1N/C(SCc1ccc(Cl)cc1)=C(/C#N)C(N)=O` the value was 20 µM (active).
As to `O=C(NC1CCCC1)c1csc(C(O)c2cccc(Cl)c2)n1` (configuration not stated), the Potency result was “inactive”.
The same measure, in the same setting: for `CCOC(=O)c1ccc(Nc2c(C(=O)OCC)cnc3ccc(OCC)cc23)cc1` the value was “inactive”; for `COc1cccc(NC(=O)C2(C#N)CCCC2)c1`, “inactive”; for `Cc1ccc(CSc2nsc(C)c2C#N)cc1`, “inactive”.
Still for that read-out and setting: for `Oc1cc2c(cc1O)CN(C(=S)NCCc1ccc(Cl)cc1)CCC2` the value was 17.8 µM (active); for `CCCn1c(C)c(C)c(-c2nc3ccccc3[nH]2)c1NC(=O)CC(C)C`, “inactive”; for `Cc1ccc(Nc2nnc(SCC(=O)c3ccc(Cl)s3)s2)cc1C`, “inactive”.
Same read-out and setting: for `COc1ccc(-c2noc([C@@H](C)NCc3ccc(F)cc3)c2C(=O)O)cc1` the value was “inactive”; for `COc1cccc(C2CC(=O)Nc3nc(N)sc32)c1OCc1ccccc1` (configuration not stated), 7.94 µM (active); for `Cc1csc(NC(=O)CCc2ncc(-c3ccc(Cl)cc3Cl)o2)n1`, “inactive”.
With `Cc1ccc(S(=O)(=O)N(CC(=O)Nc2cccnc2)c2ccc(Br)cc2)cc1`, the Potency was 22.4 µM (active).
Still for that read-out and setting: for `COc1ccc(-n2nnc(C(=O)NCc3ccccc3)c2N)cc1OC` the value was “inactive”; for `C=CCNc1nc(C)nc(OC)n1`, “inactive”; for `O=C(CNc1ccccc1)NNC(=O)c1cc(-c2ccccc2)nn1-c1ccccc1`, “inactive”.
In the case of `Cc1nn(CC(O)COc2ccccc2)c(=O)c2ccccc12` (configuration not stated), the Potency result was “inactive”.
Still for that read-out and setting: for `CC(Oc1cccc(Cl)c1)C(=O)Nc1ccc(S(=O)(=O)Nc2ncccn2)cc1` (configuration not stated) the value was “inactive”; for `C=CCNC(=S)/N=c1/ccccn1Cc1ccccc1`, 44.7 µM (active); for `O=C1Cc2c(-c3ccc(Oc4ccccc4)cc3)n[nH]c2CN1CCc1ccncc1`, “inactive”.
The same measure, in the same setting: for `O=C(c1cccc(Cl)c1)N1CCc2nc(C3CC3)nc(-c3ccc(Cl)cc3)c2C1` the value was “inactive”.
Same read-out and setting: for `Oc1c(Br)cc(/C=N/NC(=S)NCC2CCCO2)cc1Br` (configuration not stated) the value was “inactive”.
For `c1ccc([C@@H]2CNC[C@H]2COCC2CC2)nc1`, the Potency entry was “inactive”.
Same read-out and setting: for `CCCCc1c(C)nc2c(C)cccc2c1SCC(=O)O` the value was “inactive”; for `CCOc1ccc(NC(=O)Nc2ccc(CN3CCOCC3)cc2)cc1`, “inactive”.
Take `Cc1cccc(NC(=O)CN2CC3CC(C2)[C@H]2CCCC(=O)N2C3)c1` (some centres not stated): the Potency entry is “inactive”.
`Cc1noc(-c2ccc(OC(F)(F)F)cc2)c1C(=O)NCc1ccc2c(c1)OCO2`: the Potency entry is “inactive”.
The same measure, in the same setting: for `Cn1c(=O)c2c(nc(CN3CCc4ccccc4C3)n2CCCc2ccccc2)n(C)c1=O` the value was “inactive”.
Still for that read-out and setting: for `Cc1cc(C)n(CCC(=O)NCC2CCN(c3cc(-c4ccc(F)cc4)[nH]n3)CC2)n1` the value was “inactive”; for `Cc1ccc(S(=O)(=O)/N=C(/NC(=S)Nc2c(C)n(C)n(-c3ccccc3)c2=O)c2ccccc2)cc1`, 28.2 µM (active); for `CCCNC(=O)c1ccc(NC(=O)CCc2ccccc2)cc1`, “inactive”.
On the same count and under the same terms, for `CCOc1ccc(C(=O)Nc2ncc(C)s2)cc1OC` the value was “inactive”; for `CCCn1nc(C(=O)Nc2ccc(OC)c(S(=O)(=O)N(C)C)c2)c2ccccc2c1=O`, “inactive”; for `O=C(CCS(=O)(=O)c1ccc2c(c1)CCN2C(=O)C1CC1)Nc1ccc(F)c(F)c1`, “inactive”.
For the molecule `COCCNC(=O)COc1ccc2c(C)c(Cc3ccccc3)c(=O)oc2c1C`, the Potency result was “inactive”.
`CCc1ccc(N/C(N)=N/c2nc(C)cc(C)n2)cc1`: the Potency result is “inactive”.
On the same count and under the same terms, for `CCN(CC)CCCNC(=O)c1ccc2c(=O)n(Cc3ccc4c(c3)OCO4)c(=S)[nH]c2c1` the value was 39.8 µM (active); for `O=c1[nH]c(CCl)nc2cc(-c3ccc(Cl)cc3)sc12`, “inactive”; for `O=C(Cc1cccc2ccccc12)NCCc1cccc2cccnc12`, “inactive”.
The same measure, in the same setting: for `C#C[C@]1(O)CC[C@H]2[C@@H]3CCC4=CC(=O)CC[C@@H]4[C@H]3CC[C@@]21CC` the value was “inactive”.
Still for that read-out and setting: for `CCOC(=O)c1cn[nH]c1S(=O)(=O)N1CCCC(C)C1` (configuration not stated) the value was 11.2 µM (active); for `O=C(NCC1(COc2ccc(C(F)(F)F)cn2)C[C@@H](O)[C@@H](O)C1)c1ccc(F)cc1` (some centres not stated), “inactive”; for `O=C(NCC1CCCO1)c1cc(Cl)c2c(c1)OCCO2` (configuration not stated), “inactive”.
With `CCN(CC)c1nc2ccccc2nc1C(=O)Nc1cc(OC)ccc1OC`, the Potency result was “inactive”.
As for `Cc1ccc(-c2c3c(=O)n(C)c(=O)n(C)c3c3n2C(C)(C)COC3c2ccc(C)cc2O)cc1` (configuration not stated), the Potency is 6.31 µM (active).
The same measure, in the same setting: for `Cc1cc2nc(/C(C#N)=C\c3ccc(OCc4ccc(F)cc4)cc3)[nH]c2cc1C` the value was “inactive”; for `O=S1(=O)CC(N2CCSCC2)CN1Cc1cn(Cc2cccc(Cl)c2)nn1` (configuration not stated), “inactive”; for `COc1cc(C(=O)Nc2ccc(C(=O)O)cc2)c2ccccc2n1`, “inactive”.
Regarding `O=C(OC12CC3CC(CC(C3)C1)C2)c1ccc(NCc2cc(O)ccc2O)cc1`, the Potency was 31.6 µM (active).
On the same count and under the same terms, for `Cc1c(S(=O)(=O)N2CCCC2c2cccc(F)c2)cnn1C(F)F` (configuration not stated) the value was “inactive”; for `Cc1ccc(C(NC(=O)Cc2cccs2)C(=O)Nc2ccc3c(c2)OCO3)cc1` (configuration not stated), “inactive”.
The same measure, in the same setting: for `CCCCCOc1ccc2c(C)c(CCC(C)C)c(=O)oc2c1` the value was “inactive”; for `Cc1ccc(C2C=C(c3ccc(Cl)cc3)Nc3nc(NC(=O)CCC(=O)O)nn32)cc1` (configuration not stated), “inactive”.
On the same count and under the same terms, for `C=CCN(C)C(=O)[C@@H](C)C1CC[C@@]2(C)Cc3sc(NS(=O)(=O)c4ccc(Cl)cc4)nc3[C@@H](C)[C@@H]2[C@H]1O` (some centres not stated) the value was 31.6 µM (active); for `O=C(Nc1ccc(Cl)cc1)c1csc([C@@H]2O[C@H](CO)[C@H](O)[C@H](O)[C@H]2O)n1`, “inactive”.
Turning to `CCN(CC)S(=O)(=O)c1ccc(Sc2nnc(C)s2)nc1`, the Potency entry was “inactive”.
Same read-out and setting: for `Cc1cc(Br)ccc1NC(=O)C1CCCCC1` the value was “inactive”.
The same measure, in the same setting: for `CN1c2ccc(C=O)c3c(C=O)ccc(c23)N(C)C1(C)C` the value was 28.2 µM (active); for `CCC(=O)Nc1ccc2nc(-c3ccccc3C)oc2c1`, “inactive”.
Same read-out and setting: for `COC(=O)CNC(=O)c1cc2sccc2n1Cc1ccccc1` the value was “inactive”.
On to `COc1cc(C2C(C(=O)c3ccc(C)o3)=C(O)C(=O)N2CCc2ccccc2)ccc1O` (configuration not stated), for which the Potency is 35.5 µM (active).
The same measure, in the same setting: for `Cc1ccc([C@H]2N[C@]3(CCCN(Cc4ccccc4)C3=O)[C@H]3C(=O)N(Cc4ccccc4)C(=O)[C@@H]23)cc1` the value was “inactive”; for `CCOC(=O)C1Cn2c(nc3c(c2=O)C(C)(CC)Cc2ccccc2-3)S1` (configuration not stated), “inactive”; for `COc1ccc(-c2nc3ccncc3[nH]2)cc1`, “inactive”.
The same measure, in the same setting: for `S=C(NN=Cc1ccccn1)Nc1ccccn1` the value was 39.8 µM (active).
Turning to `C=CCNCc1ccc(Cl)c(Cl)c1`, the Potency entry was “inactive”.
For `CCc1sc(C(=O)NC(C)C)cc1C`, the Potency entry is “inactive”.
In the case of `CCN1C(=O)[C@@H]2[C@@H](c3ccc(-c4ccc(OC)cc4)c(OC)c3)N3CCC[C@@]3(C(=O)OC)[C@@H]2C1=O`, the Potency entry is “inactive”.
Same read-out and setting: for `O=C(NC(c1ccccc1)c1cc2ccccc2o1)C1CCCC1` (configuration not stated) the value was “inactive”.
The same measure, in the same setting: for `O=C(COC(=O)Cc1ccc(F)cc1)Nc1cc(S(=O)(=O)N2CCOCC2)ccc1N1CCCC1` the value was “inactive”; for `COc1cc(NS(=O)(=O)c2ccc(N/C=C(\C=O)c3nc4cc(Cl)ccc4o3)cc2)nc(OC)n1`, 22.4 µM (active); for `O=C(c1ccccc1F)N1CCC(c2nn(-c3ccc(Cl)cc3)c(=O)[nH]2)CC1`, 31.6 µM (active).
In the case of `O=C(c1ccc2c(c1)OCO2)N1CCC(n2c(=O)[nH]c3ccccc32)CC1`, the Potency entry was “inactive”.
The same measure, in the same setting: for `Cc1ccc(C)c(N2CCN(c3ccc4cc(S(=O)(=O)N5CCC(C)CC5)ccc4n3)CC2)c1` the value was 50.1 µM (active); for `CCCc1nc(C#N)c(N2CCN(c3ccccc3)CC2)o1`, “inactive”; for `Cc1ccc(NC(=O)CCC2CCCC2)c(C)c1`, “inactive”.
Take `Cc1cc(C)c2sc(NC(=O)c3ccc(S(=O)(=O)N4CCCC4)cc3)nc2c1`: the Potency entry is “inactive”.
Still for that read-out and setting: for `Cc1ccsc1C1C(C#N)=C(N)OC2=C1C(=O)CC(C)(C)C2` (configuration not stated) the value was “inactive”; for `O=C(O)c1ccc(CSc2ccc(Cl)cc2Cl)cc1`, “inactive”; for `O=C(/C=C/c1cccc(F)c1)c1cc2ccccc2oc1=O`, “inactive”.
`COc1ccc(OC2CN(Cc3cccn3C)C2)cc1`: the activity change, negative = inhibition was 5.21% [at 12.5 µM].
As for `Cc1cccc(-c2cc(C(=O)NCC3CCCO3)c3ccccc3n2)c1` (configuration not stated), the Potency result was “inactive”.
Consider `Cc1cc(C)cc(C(=O)NC2C(=O)N3C(C(=O)O)=C(CSc4nnc(C)s4)CSC23)c1` (configuration not stated), for which the Potency was 39.8 µM (active).
On the same count and under the same terms, for `CN(CC(=O)Nc1ccc2c(c1)OC1(CCCCC1)O2)Cc1cccs1` the value was “inactive”; for `Cc1ccccc1CN(C)C(C)c1nc(-c2cccs2)no1` (configuration not stated), “inactive”; for `Cc1ccccc1N/N=C/c1ccc(N2CCOCC2)cc1`, 7.08 µM (active).
The same measure, in the same setting: for `O=C(CSc1nnc(-c2ccncc2)n1C1CCCCC1)Nc1ccccc1` the value was “inactive”; for `COc1ccc(CC(=O)NC(CCSC)c2nc3ccccc3[nH]2)cc1` (configuration not stated), “inactive”.
The same measure, in the same setting: for `CCC(CC)C(=O)Nc1sc(Nc2ccc(C)cc2)nc1C(N)=O` the value was “inactive”; for `O=C(NC1CCS(=O)(=O)C1)c1cc2ccccc2oc1=O` (configuration not stated), “inactive”; for `COc1ccc(S(=O)(=O)N[C@@H]2C=C[C@@H](CC(=O)N3CCc4ccccc4C3)O[C@@H]2CO)cc1`, 25.1 µM (active).
Take `O=C(Nc1ccc(S(=O)(=O)Nc2ncccn2)cc1)C12CC3CC(CC(C3)C1)C2`: the Potency entry is “inactive”.
